Laboratory results taken from PubChem BioAssay AID1053173 (Broad Institute, 2014).
In all, about 1,500 compounds went through this assay and about 390 (26%) were called active. No rule for the calls is given here. Not all results are given here. Entries with a potency or affinity are not part of this list.

Each molecule was assayed against Histone-lysine N-methyltransferase NSD2 (Homo sapiens) (UniProt O96028) (assay: NSD2 methyltransferase inhibitors, dose response, biochemical, AlphaScreen, cherry-picked samples (AID 1053173)). Settings: NSD2 H4 peptide methylation, 120 min; series mostly up to 10 µM.
Histone-lysine N-methyltransferase NSD2 (Homo sapiens), sequence (O96028 whole entry, looked up): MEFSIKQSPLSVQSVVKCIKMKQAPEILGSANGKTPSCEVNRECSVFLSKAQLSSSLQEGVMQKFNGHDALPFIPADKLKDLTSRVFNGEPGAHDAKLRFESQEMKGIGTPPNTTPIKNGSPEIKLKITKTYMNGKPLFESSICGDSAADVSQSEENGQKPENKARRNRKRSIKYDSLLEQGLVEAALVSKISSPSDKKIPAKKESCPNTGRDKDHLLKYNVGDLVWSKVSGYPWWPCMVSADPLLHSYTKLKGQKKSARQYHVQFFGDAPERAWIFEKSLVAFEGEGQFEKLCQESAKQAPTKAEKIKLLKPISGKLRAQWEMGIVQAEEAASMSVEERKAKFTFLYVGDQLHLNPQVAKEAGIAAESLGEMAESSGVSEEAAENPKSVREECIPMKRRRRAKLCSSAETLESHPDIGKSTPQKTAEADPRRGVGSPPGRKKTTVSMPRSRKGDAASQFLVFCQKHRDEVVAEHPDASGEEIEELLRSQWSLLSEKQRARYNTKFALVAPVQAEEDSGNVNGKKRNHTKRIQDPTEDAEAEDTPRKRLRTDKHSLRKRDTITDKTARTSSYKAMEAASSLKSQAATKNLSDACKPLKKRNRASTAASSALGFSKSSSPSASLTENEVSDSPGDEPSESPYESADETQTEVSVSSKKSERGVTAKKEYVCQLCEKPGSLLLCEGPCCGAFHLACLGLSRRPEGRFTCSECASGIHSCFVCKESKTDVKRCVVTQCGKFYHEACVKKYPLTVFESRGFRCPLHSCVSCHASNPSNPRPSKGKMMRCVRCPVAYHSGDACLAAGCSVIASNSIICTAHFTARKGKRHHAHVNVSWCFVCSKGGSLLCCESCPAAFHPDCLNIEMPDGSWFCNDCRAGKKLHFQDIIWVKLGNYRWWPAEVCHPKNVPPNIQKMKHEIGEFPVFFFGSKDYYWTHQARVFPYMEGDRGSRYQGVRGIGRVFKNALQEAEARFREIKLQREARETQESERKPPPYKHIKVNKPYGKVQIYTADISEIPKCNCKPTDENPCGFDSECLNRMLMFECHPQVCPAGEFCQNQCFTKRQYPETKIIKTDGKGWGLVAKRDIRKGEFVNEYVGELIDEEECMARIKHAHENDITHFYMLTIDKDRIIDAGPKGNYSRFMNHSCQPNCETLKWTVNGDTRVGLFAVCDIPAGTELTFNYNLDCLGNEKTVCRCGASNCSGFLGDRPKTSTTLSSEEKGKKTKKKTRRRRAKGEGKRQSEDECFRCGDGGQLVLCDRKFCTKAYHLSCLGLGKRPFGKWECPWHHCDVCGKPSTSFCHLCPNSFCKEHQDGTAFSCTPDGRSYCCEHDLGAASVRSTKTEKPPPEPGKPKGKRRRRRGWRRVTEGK

outcome, inactive:
O=C1CN(C(=O)COC(=O)c2ccc([N+](=O)[O-])s2)c2ccccc2N1
CCN(CC)S(=O)(=O)c1ccc(N2CCN(C)CC2)c(NC(=O)Nc2ccccc2F)c1
Cc1ccc(S(=O)(=O)N2CCN(C(=O)C(F)(F)F)C2c2ccc(N(C)C)cc2)cc1 (stereo not given)
Cc1ccccc1CN1CCN(C(=O)c2ccco2)CC1
CC1Oc2ccc(C#N)cc2N(Cc2cccc(F)c2)C1=O (stereo not given)
C=CCN1CCN(C(c2cccc(OC)c2OC)c2nnnn2CCC(C)C)CC1 (stereo not given)
CC(=O)c1ccc(NC(=O)CC2Nc3cccc4cccc(c34)NC2=O)cc1 (stereo not given)
O=C1CCCC2=C1C(c1ccc(O)c(O)c1)c1c(ccc3ncccc13)N2 (stereo not given)
COCCCNC(=S)Nc1cccc2ncccc12
CN(CCc1ccccc1)C1CCCN(S(=O)(=O)N(C)C)C1 (stereo not given)
C/C(CC(=O)NCCCN1CCOCC1)=N\NC(=O)COc1ccc(Cl)cc1
O=C(COC(=O)c1ccc([N+](=O)[O-])o1)NC1CCS(=O)(=O)C1 (stereo not given)
Cc1cccc(NC(=O)c2ccc(NS(=O)(=O)c3cccc4cccnc34)cc2)c1
Cc1ccc(CSc2nnc(Nc3ccc(C)cc3)s2)cc1
CN(c1ccc(C(=O)O)cc1)S(=O)(=O)c1ccccc1
Cc1cc(C)c2c(c1)N[C@H](c1cccs1)[C@@H]1CCO[C@H]21
CC(NC(=O)c1cccc(Br)c1)c1ccccc1 (stereo not given)
CCN(CC)C(=O)COc1ccc2oc(C)c(C(=O)OC(C)C)c2c1
COc1ccc(C)cc1NC(=O)CCNC(=O)Cn1cnc2ccccc2c1=O
Cc1ccc(Cn2c(SCC(=O)NCC3CCCO3)nc3c2c(=O)n(C)c(=O)n3C)cc1 (stereo not given)
C/C(C=Nn1c(-c2ccc(F)cc2)n[nH]c1=S)=C/c1ccco1
Cc1ccc(C(=O)NC(=S)NNC(=O)c2ccccc2O)cc1
Cc1cc2ccccn2c1C(=O)c1ccc([N+](=O)[O-])o1
COc1ccc(S(=O)(=O)NCc2ccc3c(c2)OCO3)cc1OC
Cn1c(COc2ccc(Cl)cc2)nnc1SCC(=O)NC1CCCCC1
Cc1ccc(S(=O)(=O)N2CCCC(N3CCOCC3)C2)cc1Cl (stereo not given)
O=C1CC(C(=O)N2CCc3ccccc32)CN1c1ccccc1 (stereo not given)
O=C(OCC(=O)N1CCOCC1)c1ccc(Br)cc1
O=C(c1cc(-c2ccc(Cl)cc2)n(-c2ccc(Cl)cc2)n1)N1CCOCC1
O=C(NCCC(=O)N1CCc2ccccc21)c1ccco1
